Bioassay records (PubChem)
Peg3 promoter: reduces Peg3 promoter-driven luciferase expression in HeLa. AID 588405. HeLa PEG-Prom luciferase reporter, luminescence, overnight. 360,000 tested, 1.7% active. inhibition, % at 20 µM;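 active = inhibition of at least 50% at 20 µM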
CF NFkB block: blocks PAF-induced NF-kB reporter in cystic fibrosis cells. 360,000 tested, 0.86% active. KKLEB NF-kB-GFP reporter, GFP fluorescence overnight. AID 588850. inhibition, % at 5 µM;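 active = at least 50% inhibition at 5 µM, scaled per plate between neutral and stimulator controls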;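 note: PAF is a Pseudomonas aeruginosa culture filtrate used as stimulus; plate controls were PAF-stimulated DMSO wells for no effect and unstimulated DMSO wells for full effect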
KKLEB tox: counter-screen for CF NF-kB inhibitors: cytotoxicity. AID 602141. KKLEB CF airway cells viability, ATPlite luminescence, overnight; active compounds read low; cells stimulated with P. aeruginosa culture filtrate. 360,000 tested, 0.36% active. activity change (cytotoxicity), % at 5 µM;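 active = corrected activity change at or below -50% at 5 µM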
TRPM1 prom inh: inhibitors of MITF-driven TRPM1 promoter in melanoma cells | SK-MEL-5 TRPM1 promoter luciferase, 24 h | inhibition, % at 12.5 µM | 330,000 tested, 0.83% active;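 active = mean inhibition across replicates of 60% or more, whatever share of single replicates reaches that level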
HIF-2a block: inhibitors of HIF-2a. 786-0 RCC cells HIF-2a reporter, luciferase luminescence, overnight. inhibition, % at 18.8 µM. 360,000 tested, 0.72% active;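 active = inhibition of the luminescence signal of 40% or more relative to plate controls, in a single-dose primary screen at 18.75 µM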
EBV LMP1 NFkB: inhibitors of Epstein-Barr LMP1-induced NF-kappaB reporter | LMP1-induced NF-kappaB luciferase reporter cells, luminescence | inhibition, % at 12.5 µM | 350,000 tested, 0.69% active | AID 504558; in the data active = inhibition above about 41%;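 note: 0% = neutral control wells and 100% = reference inhibitor control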
Mdm2-MdmX confirm: Mdm2/MdmX (human) interaction inhibition, confirmed | AID 504601 | SaOS-2 split-luciferase Mdm2/MdmX complementation, luminescence | inhibition, % at 8 µM | shares compounds with HIF-2a block | 740 tested, 99% active;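 active = mean inhibition of the luminescence signal across two replicates at or above 26 percent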
Target sequence (O15151 whole entry, looked up): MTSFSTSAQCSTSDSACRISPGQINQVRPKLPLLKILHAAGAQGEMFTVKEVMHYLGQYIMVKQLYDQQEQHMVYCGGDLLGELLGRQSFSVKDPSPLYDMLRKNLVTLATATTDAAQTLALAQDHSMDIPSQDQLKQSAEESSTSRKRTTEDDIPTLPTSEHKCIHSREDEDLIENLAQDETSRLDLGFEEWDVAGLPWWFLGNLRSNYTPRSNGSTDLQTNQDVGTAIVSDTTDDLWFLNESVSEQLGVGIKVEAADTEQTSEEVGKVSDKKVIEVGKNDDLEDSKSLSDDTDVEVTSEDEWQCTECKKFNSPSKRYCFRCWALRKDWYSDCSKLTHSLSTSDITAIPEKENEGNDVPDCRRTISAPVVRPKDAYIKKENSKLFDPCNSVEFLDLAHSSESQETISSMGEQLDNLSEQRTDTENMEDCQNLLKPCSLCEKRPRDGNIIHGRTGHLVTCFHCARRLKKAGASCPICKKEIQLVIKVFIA
Target sequence (Q00987 whole entry, looked up): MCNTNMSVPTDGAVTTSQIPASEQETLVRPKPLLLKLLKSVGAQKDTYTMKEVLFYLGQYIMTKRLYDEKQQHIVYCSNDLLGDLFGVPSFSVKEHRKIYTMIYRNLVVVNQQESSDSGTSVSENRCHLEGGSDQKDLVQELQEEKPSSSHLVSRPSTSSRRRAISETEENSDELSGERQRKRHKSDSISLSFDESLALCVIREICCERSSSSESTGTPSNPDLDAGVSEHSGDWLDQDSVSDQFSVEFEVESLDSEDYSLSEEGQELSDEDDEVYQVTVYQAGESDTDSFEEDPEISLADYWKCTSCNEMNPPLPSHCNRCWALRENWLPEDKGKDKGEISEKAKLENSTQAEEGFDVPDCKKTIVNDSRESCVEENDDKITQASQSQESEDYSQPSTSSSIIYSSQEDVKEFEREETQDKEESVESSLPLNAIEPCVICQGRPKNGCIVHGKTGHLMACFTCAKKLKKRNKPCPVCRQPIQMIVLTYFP
HIF-2a inh conf: HIF-2a inhibition, single concentration confirmation | shares compounds with HIF-2a block | AID 651580 | 1,800 tested, 56% active | 786-0 RCC cells, HIF-2a luciferase reporter luminescence, overnight | inhibition, % at 18.8 µM;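 active = mean inhibition across four replicates of at least 40 percent at the single tested concentration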
HIF-1a counter: inhibits HIF-1a reporter, a counter-screen for HIF-2a inhibitors; 1,800 tested, 72% active; inhibition, % at 18.8 µM; shares compounds with HIF-2a block; MiaPaCa-2 HIF-1a luciferase reporter, desferoxamine, overnight;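 active = mean inhibition of the reporter signal across four replicates at the single tested dose of 50% or more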
Starred values were filed as active, the others as inactive; ? = inconclusive; . = no result shown. Rows were chosen to be rich in hits. Some 3% of all compounds tested hit in one or more screens of this group.

SMILES	Peg3 promoter	CF NFkB block	KKLEB tox	TRPM1 prom inh	HIF-2a block	EBV LMP1 NFkB	HIF-2a inh conf	HIF-1a counter	others
CCOc1c(Br)cc(CNc2ccc3c(c2)OCCO3)cc1OC	33	33	-14	56	43*	19	40	77*
O=C(Nc1ccc(N2CCOCC2)cc1)c1cnccn1	59*	-15	-4	25	53*	63*	71*	22
CCN(c1ccccc1)S(=O)(=O)c1ccc(C(=O)Nc2ccncc2)cc1	29	2	-9	12	17	7	.	.
COC(=O)COc1ccc(NC(=O)C(c2ccccc2)c2ccccc2)cc1	7	4	-1	8	88*	15	34	-10
CCOc1cc(CNc2ccc3c(c2)OCCO3)cc(Br)c1OC	46	41	-36	62*	45*	32	67*	98*
Cc1cc(C2(c3ccc(O)c(C)c3)C(=O)Nc3ccccc32)ccc1O	80*	0	4	35	45*	2	22	69*
CCOC(=O)c1nnc(-c2ccccc2)nc1Sc1c(Cl)cccc1Cl	64*	22	-2	14	63*	-1	20	65*
CC(=NNC(=S)Nc1ccc(C)cc1)c1ccccn1	74*	-18	14	7	61*	62*	-28	2
CC(=O)/C=C1/C(=O)Nc2ccccc21	22	-2	-2	28	40*	7	49*	5
Cc1ccc(-n2sc3cc(F)ccc3c2=O)c(C)c1	28	27	6	.	-32	6	.	.
CCc1cc(SC#N)cc(C)c1N	13	-29	-7	12	63*	3	-14	-26
O=C(c1cccc(S(=O)(=O)N2CCN(c3ccc(F)cc3)CC2)c1)N1CCN(c2ccccc2O)CC1	14	11	10	5	3	12	.	.
COc1cccc(/C=N/Nc2cc(-n3nc(C)cc3-c3ccccc3)ncn2)c1O	52*	48	-19	28	16	4	.	.	Mdm2-MdmX confirm=91*
CCOC(=O)C1(C)CCCN1C(=O)c1csnn1 (configuration not stated)	8	10	5	.	-6	.	.	.
CC1CCC(NC(=O)COC(=O)c2ccco2)CC1 (configuration not stated)	-22	-14	3	-4	-2	-2	.	.
CC(=O)c1c(N2CCN(C)CC2)nc(=S)n(Cc2ccccc2)c1C	2	-12	16	16	15	-3	.	.
CCC(C)NC(=O)c1c(N)n(/N=C/c2ccccn2)c2nc3ccccc3nc12 (configuration not stated)	47	2	-4	5	-16	1	.	.
O=C(Cn1cc(COc2ccc(C(=O)c3ccccc3)cc2)nn1)c1ccc(O)cc1	-25	21	6	2	-54	-10	.	.
O=C(CCl)N(c1ccccc1)c1c[nH]c2ccccc12	86*	64*	-54*	86*	73*	?	53*	104*	Mdm2-MdmX confirm=103*
CCCCOc1ccc(S(=O)(=O)NC(=O)C2(C)CCN2C(=O)Cc2cccs2)cc1 (configuration not stated)	-5	-1	8	.	13	.	.	.
COc1ccccc1NC(=S)N=Nc1c(O)[nH]c2ccc(Br)cc12	92*	23	-18	21	7	17	.	.	Mdm2-MdmX confirm=84*
OC[C@H]1O[C@H](c2nc(-c3nc(-c4cccs4)no3)cs2)C[C@@H]1O	-98	-9	-9	.	-82	.	.	.
O=C(O)/C=C/C(=O)Nc1cccc2c1-c1ccccc1C2=O	9	6	10	3	14	-2	.	.
O=C(C#Cc1ccccc1)c1cccc([N+](=O)[O-])c1	106*	59*	-17	102*	46*	39	11	86*
O=C(CSc1ncnc2sccc12)Nc1ccccc1	-24	-20	-2	0	-60	-9	.	.
SMILES	Peg3 promoter	CF NFkB block	KKLEB tox	TRPM1 prom inh	HIF-2a block	EBV LMP1 NFkB	HIF-2a inh conf	HIF-1a counter	others
CCN(CC)S(=O)(=O)c1ccc(O)c(C(=O)OCC(=O)N2CCCc3ccccc32)c1	10	-29	15	.	12	3	.	.
COc1cc(C=C(c2nc3ccccc3s2)c2nc3ccccc3s2)cc(OC)c1O	-71	-24	8	8	-56	-4	.	.
Cc1c(CCC(=O)N[C@@H](C)C(=O)O)c(=O)oc2c(C)c3oc4c(c3cc12)CCCC4	-36	-3	2	14	50*	0	60*	36
COc1ccc2c(c1)/C(=C\c1cccc(/C=C3/C(=O)Nc4ccc(OC)cc43)n1)C(=O)N2	107*	83*	-7	98*	90*	89*	98*	107*
C(#CC12CC3CC(CC(C3)C1)C2)CN1CCOCC1	2	4	-4	-5	41*	-9	4	-6
COc1cccc(C(=O)/C=C/c2ccc(OCC#N)c(OC)c2)c1	107*	12	-28	55	85*	7	42*	105*
O=C(O)c1cccc(CSc2nnc(COc3ccccc3)o2)c1	-5	6	0	3	73*	-5	73*	34
Cc1cc(C)c2sc(N(CCCN(C)C)C(=O)c3ccc(S(=O)(=O)N4CCc5ccccc5C4)cc3)nc2c1	96*	48	-78*	89*	63*	-109	57*	100*
S=c1[nH]nc(-c2ccccc2)n1/N=C/c1ccc(-c2ccccc2Cl)o1	12	7	19	6	0	-96	.	.	Mdm2-MdmX confirm=100*
O=C(CC[C@H]1O[C@@H](n2cnc3c(NC(=O)c4ccccc4)ncnc32)[C@H](O)[C@@H]1O)NCC1CCN(Cc2ccccc2)CC1	-9	-12	-10	.	4	.	.	.
CCOC(=O)N1CCN(S(=O)(=O)c2ccc(C(=O)Nc3sc4c(c3C(=O)OC)CCN(C)C4)cc2)CC1	110*	-38	-20	37	61*	-8	26	90*
Nc1ccccc1C=C1Cc2ccccc2C1=O	-244	-59	-7	-9	-211	-46	.	.
COC(=O)c1sccc1N/N=C/c1cccc(OC)c1O	-20	-12	6	15	-82	11	.	.
C#CC(=O)N(c1ccc(OC)cc1OC)C(C(=O)NC1CCCC1)c1cccs1 (configuration not stated)	101*	94*	-93*	101*	96*	21	99*	106*	Mdm2-MdmX confirm=102*
COc1ccc(NC(=O)c2cc(C3CCCCN3S(=O)(=O)c3ccccc3)on2)c(C)c1 (configuration not stated)	-5	-2	-4	.	6	.	.	.
